In PubChem BioAssay (EPA / NIEHS):
Several values for one entry are separate records, joined by “and”; a condition that tells them apart may be missing. Equal entries are not always repeated. Where a structure was tested more than once in an assay, its records may differ in their call. Activity calls are given as the source filed them. How the source made its calls: active means hit-call score of the fitted dose curve at least 0.9, where 1 is the maximum; inactive means score below 0.9.

Tests used:
[1] = ATG_GLI_CIS: Attagene CIS-FACTORIAL HepG2 Assay for human Zinc Finger Protein GLI1 (AID 2282945); settings: HepG2, Attagene cis-factorial reporter mRNA, GLI element; actives raise or lower the signal
Method in brief: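 HepG2 cells transiently transfected with cis-promoter multiplexed reporter units report endogenous transcription factor activity. After 24 h chemical exposure, reporter mRNA was quantified by RT-PCR, 6-FAM labelling, HpaI digestion and capillary electrophoresis, with bidirectional fitting against DMSO.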

[2] = target: Bile acid receptor (Homo sapiens) (UniProt Q96RI1); test: ATG_IR1_CIS: Attagene CIS-FACTORIAL HepG2 Assay for human Nuclear Receptor Subfamily 1 Group H Member 4 (NR1H4), IR1 submotif (AID 2282946); settings: IR1 reporter transcription, actives raise or lower the signal
Method in brief: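 Transient MRTU transfection, HepG2; 24 h dosing; RNA → RT-PCR → 6-FAM primer extension → HpaI digest → capillary electrophoresis fluorescence. Gain/loss of signal fitted relative to DMSO.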

[3] = ATG_GRE_CIS: Attagene CIS-FACTORIAL HepG2 Assay for human Glucocorticoid Response Elements (GRE) (AID 2282947); settings: HepG2 GRE cis-reporter, Attagene multiplex mRNA; actives raise or lower the signal
Method in brief: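 HepG2 cells transiently transfected with multiple cis-promoter reporter units measure endogenous TF activity; 24 h compound exposure. Reporter mRNA quantified by RT-PCR, FAM labelling, HpaI digestion and capillary electrophoresis; bidirectional fit vs DMSO baseline.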

[4] = ATG_ISRE_CIS: Attagene CIS-FACTORIAL HepG2 Assay for human Interferon Regulatory Factor 1 (IRF1) binding to an Interferon-Stimulated Response Element (ISRE) (AID 2282948); settings: HepG2 ISRE cis-reporter (Attagene), mRNA transcription readout; actives raise or lower the signal
Method in brief: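 Cell-based cis-reporter assay; HepG2; 24 h exposure; reporter mRNA by RT-PCR plus capillary electrophoresis fluorescence; activity in either direction scored relative to DMSO.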

[5] = ATG_M_32_CIS: Attagene CIS-FACTORIAL HepG2 Assay for M32 Transcription Factor (Internal Marker) (AID 2282949); settings: HepG2 Attagene cis-factorial M32 reporter, mRNA; actives raise or lower the signal;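 further: background control marker of the multiplexed CIS panel rather than a real target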
Method in brief: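 Following 24 h chemical exposure of HepG2 cells transiently expressing cis-promoter reporter constructs, reporter transcript levels were determined by RT-PCR with fluorescent labelling and capillary electrophoresis, then fitted bidirectionally against DMSO.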

[6] = ATG_M_06_CIS: Attagene CIS-FACTORIAL HepG2 Assay for M06 Transcription Factor (Internal Marker) (AID 2282950); settings: HepG2 Attagene CIS-FACTORIAL M06 internal marker reporter; actives raise or lower the signal
Method in brief: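 Steps: transfect HepG2 with multiplexed cis-element reporter constructs; dose chemical 24 h; extract RNA with DNase treatment; reverse-transcribe, PCR-amplify, 6-FAM label, HpaI digest; separate fragments by capillary electrophoresis. Activity fitted both directions versus DMSO.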

[7] = target: Hypoxia-inducible factor 1-alpha (Homo sapiens) (UniProt Q16665); test: ATG_HIF1a_CIS: Attagene CIS-FACTORIAL HepG2 Assay for human Hypoxia Inducible Factor 1 (HIF1A) (AID 2282951); settings: HepG2 Attagene cis-factorial HIF1a reporter transcription; actives raise or lower the signal
Method in brief: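 Cis-element reporter constructs were transiently transfected into HepG2 cells, which were treated for 24 h; reporter RNA was reverse-transcribed, amplified, labelled and resolved by capillary electrophoresis.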

[8] = target: Hepatocyte nuclear factor 6 (Homo sapiens) (UniProt Q9UBC0); test: ATG_HNF6_CIS: Attagene CIS-FACTORIAL HepG2 Assay for human Hepatocyte Nuclear Factor 6 (HNF6) (AID 2282952); settings: HepG2 Attagene cis-factorial HNF6 reporter transcription; actives raise or lower the signal
Method in brief: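 HepG2 cells transiently transfected with cis-element-driven multiple reporter transcription units, dosed 24 h; reporter mRNA quantified by RT-PCR, FAM primer extension, HpaI digestion and capillary electrophoresis; bidirectional fit versus DMSO baseline.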

[9] = target: Heat shock factor protein 1 (Homo sapiens) (UniProt Q00613); test: ATG_HSE_CIS: Attagene CIS-FACTORIAL HepG2 Assay for human Heat Shock Transcription Factor 1 (HSE) (AID 2282953); settings: HepG2 HSE cis-reporter, Attagene RNA transcription; actives raise or lower the signal
Method in brief: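 Cells were transfected with cis-element-driven reporter constructs, dosed for 24 h, then total RNA was reverse-transcribed and reporter cDNA amplified, FAM-labelled and digested with HpaI. Fragments were resolved by capillary electrophoresis; gain or loss was fitted against DMSO.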

[10] = ATG_MRE_CIS: Attagene CIS-FACTORIAL HepG2 Assay for human Metal Responsive Element (MRE) (AID 2282954); settings: HepG2 MRE cis-reporter transcription, Attagene multiplex; actives raise or lower the signal
Method in brief: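 HepG2 cells transiently transfected with multiple cis-element reporter units measure endogenous MTF1-driven transcription. After 24 h compound exposure, reporter mRNA is quantified by RT-PCR with 6-FAM labelling, HpaI digestion and capillary electrophoresis; bidirectional fits versus DMSO.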

[11] = target: Paired box protein Pax-6 (Homo sapiens) (UniProt P26367); test: ATG_Pax6_CIS: Attagene CIS-FACTORIAL HepG2 Assay for human Paired Box 6 (PAX6) (AID 2282956); settings: HepG2 CIS-FACTORIAL PAX6 reporter transcription, RNA readout; actives raise or lower the signal
Method in brief: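 Multiplexed cis-reporter HepG2 system; 24 h treatment; reporter mRNA read by RT-PCR/CE fluorescence; bidirectional fit vs DMSO.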

[12] = ATG_PXRE_CIS: Attagene CIS-FACTORIAL HepG2 Assay for human Pregnane X Receptor Element (PXRE) (AID 2282957); settings: HepG2 Attagene CIS-FACTORIAL PXRE reporter, mRNA; actives raise or lower the signal
Method in brief: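 HepG2 cells transiently transfected with cis-regulated multiple reporter transcription units; endogenous factor activity measured as reporter mRNA 24 h after dosing. RT-PCR, fluorescent primer extension, HpaI digestion, capillary electrophoresis; bidirectional fit versus DMSO baseline.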

[13] = ATG_PPRE_CIS: Attagene CIS-FACTORIAL HepG2 Assay for human Peroxisome Proliferator-activated Response Element (PPRE) (AID 2282958); settings: HepG2 PPRE cis-element reporter, Attagene transcription factor profiling; actives raise or lower the signal
Method in brief: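 DMSO served as negative control and baseline for bidirectional curve fitting. Signal came from PPRE-regulated reporter mRNA in HepG2 cells, measured 24 h post-dosing by RT-PCR, 6-FAM primer extension and capillary electrophoresis.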

[14] = ATG_RORE_CIS: Attagene CIS-FACTORIAL HepG2 Assay for human RAR-related Orphan Receptor Element (RORE) (AID 2282959); settings: HepG2 Attagene cis-factorial RORE reporter, mRNA; actives raise or lower the signal
Method in brief: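 Transfect HepG2 with MRTUs; treat 24 h; extract RNA; RT with oligo(dT); PCR with reporter-specific primers; 6-FAM primer extension; HpaI digest 2 h at 37 C; capillary electrophoresis. Fit vs DMSO, bidirectional.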

[15] = ATG_Sox_CIS: Attagene CIS-FACTORIAL HepG2 Assay for human SRY-box transcription factor (SOX) (AID 2282960); settings: HepG2 Attagene cis-factorial SOX reporter, mRNA; actives raise or lower the signal
Method in brief: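 Fluorescence-labelled cDNA fragments from reporter transcripts, sized by CE, give the signal. Cells: HepG2, transiently transfected with cis-regulated reporter units. Exposure 24 h; DMSO negative control; bidirectional curve fitting.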

[16] = target: Transcription factor Sp1 (Homo sapiens) (UniProt P08047); test: ATG_Sp1_CIS: Attagene CIS-FACTORIAL HepG2 Assay for human Specificity Protein 1 (Sp1) (AID 2282961); settings: HepG2 Sp1 cis-reporter transcription, actives raise or lower the signal
Method in brief: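 Chemicals are dosed onto HepG2 cells transfected with multiple cis-promoter reporter constructs, and after 24 h reporter RNA is reverse-transcribed, PCR-amplified and resolved by capillary electrophoresis for fluorescence quantitation; activity is scored up or down against DMSO.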

[17] = ATG_SREBP_CIS: Attagene CIS-FACTORIAL HepG2 Assay for human Sterol Regulatory Element Binding (SREBP) (AID 2282962); settings: HepG2 Attagene cis-factorial SREBP reporter, mRNA; actives raise or lower the signal
Method in brief: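 mRNA induction of transfected cis-promoter reporters in HepG2 cells, 24 h post-dose. Detection: RT-PCR with 6-FAM-labelled products, HpaI digest, capillary electrophoresis. DMSO served as negative control and baseline.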

[18] = target: Signal transducer and activator of transcription 3 (Homo sapiens) (UniProt P40763); test: ATG_STAT3_CIS: Attagene CIS-FACTORIAL HepG2 Assay for human Signal Transducer and Activator of Transcription 3 (STAT3) (AID 2282963); settings: HepG2, Attagene cis-factorial STAT3 reporter transcription; actives raise or lower the signal
Method in brief: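 HepG2 cells transiently transfected with cis-element-driven multiple reporter transcription units; after 24 h chemical exposure, reporter mRNA measured by RT-PCR, 6-FAM primer-extension labelling, HpaI digestion and capillary electrophoresis. Bidirectional fitting versus DMSO baseline.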

[19] = ATG_TA_CIS: Attagene CIS-FACTORIAL HepG2 Assay for human TA Basal Promoter (AID 2282964); settings: HepG2 Attagene CIS-factorial TA basal promoter reporter; actives raise or lower the signal
Method in brief: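 Steps: transfect HepG2 with MRTUs; dose 24 h; isolate RNA, DNase-treat, reverse-transcribe; PCR and FAM-label reporter cDNA; digest with HpaI 2h at 37 C; run capillary electrophoresis. Activity fitted both directions against DMSO.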

[20] = ATG_PBREM_CIS: Attagene CIS-FACTORIAL HepG2 Assay for human Phenobarbital-responsive Enhancer Module (PBREM) (AID 2282955); settings: HepG2 PBREM cis-reporter, Attagene multiplexed transcription; actives raise or lower the signal
Method in brief: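 Multiplexed cis-reporter readout in human hepatoma HepG2 cells; PBREM-regulated transcript quantified after 24 h exposure by fluorescent RT-PCR fragment analysis. Signal changes up or down fitted relative to DMSO.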

Measured: AC50

Sequence of Hepatocyte nuclear factor 6 (Homo sapiens) (Q9UBC0 whole entry, looked up): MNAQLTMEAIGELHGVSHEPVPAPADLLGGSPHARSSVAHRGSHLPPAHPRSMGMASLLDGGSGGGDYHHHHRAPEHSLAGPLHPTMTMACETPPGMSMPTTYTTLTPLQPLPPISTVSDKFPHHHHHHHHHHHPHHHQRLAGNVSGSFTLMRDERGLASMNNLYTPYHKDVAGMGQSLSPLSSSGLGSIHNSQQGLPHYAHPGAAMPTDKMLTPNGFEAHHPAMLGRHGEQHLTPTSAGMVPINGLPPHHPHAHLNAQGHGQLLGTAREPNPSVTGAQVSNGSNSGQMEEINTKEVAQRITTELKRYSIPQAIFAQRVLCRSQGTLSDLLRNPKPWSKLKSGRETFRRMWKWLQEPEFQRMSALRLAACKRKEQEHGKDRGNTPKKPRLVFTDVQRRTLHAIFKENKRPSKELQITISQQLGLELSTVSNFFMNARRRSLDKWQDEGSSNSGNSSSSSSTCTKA
Sequence of Signal transducer and activator of transcription 3 (Homo sapiens) (P40763 whole entry, looked up): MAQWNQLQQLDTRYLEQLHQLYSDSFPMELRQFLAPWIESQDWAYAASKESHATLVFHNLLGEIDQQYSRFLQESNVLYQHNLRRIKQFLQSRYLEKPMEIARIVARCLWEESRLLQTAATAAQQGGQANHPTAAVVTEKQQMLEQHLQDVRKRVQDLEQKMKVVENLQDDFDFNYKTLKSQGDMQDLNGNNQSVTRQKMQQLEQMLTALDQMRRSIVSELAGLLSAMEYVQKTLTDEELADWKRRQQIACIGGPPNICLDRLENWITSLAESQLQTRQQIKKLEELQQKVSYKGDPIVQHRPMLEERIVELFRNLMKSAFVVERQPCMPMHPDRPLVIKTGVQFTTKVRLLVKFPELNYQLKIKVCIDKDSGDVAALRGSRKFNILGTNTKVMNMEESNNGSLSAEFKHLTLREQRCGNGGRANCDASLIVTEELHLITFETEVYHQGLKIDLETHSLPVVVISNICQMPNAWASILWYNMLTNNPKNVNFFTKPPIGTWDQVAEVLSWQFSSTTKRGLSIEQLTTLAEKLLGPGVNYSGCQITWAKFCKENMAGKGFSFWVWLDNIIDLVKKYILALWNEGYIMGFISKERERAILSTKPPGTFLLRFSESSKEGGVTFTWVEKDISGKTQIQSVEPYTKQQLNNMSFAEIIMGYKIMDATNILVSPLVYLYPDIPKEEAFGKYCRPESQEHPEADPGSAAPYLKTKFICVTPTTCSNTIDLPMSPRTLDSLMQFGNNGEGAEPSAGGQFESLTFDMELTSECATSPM
Sequence of Heat shock factor protein 1 (Homo sapiens) (Q00613 whole entry, looked up, the tested form may be a part): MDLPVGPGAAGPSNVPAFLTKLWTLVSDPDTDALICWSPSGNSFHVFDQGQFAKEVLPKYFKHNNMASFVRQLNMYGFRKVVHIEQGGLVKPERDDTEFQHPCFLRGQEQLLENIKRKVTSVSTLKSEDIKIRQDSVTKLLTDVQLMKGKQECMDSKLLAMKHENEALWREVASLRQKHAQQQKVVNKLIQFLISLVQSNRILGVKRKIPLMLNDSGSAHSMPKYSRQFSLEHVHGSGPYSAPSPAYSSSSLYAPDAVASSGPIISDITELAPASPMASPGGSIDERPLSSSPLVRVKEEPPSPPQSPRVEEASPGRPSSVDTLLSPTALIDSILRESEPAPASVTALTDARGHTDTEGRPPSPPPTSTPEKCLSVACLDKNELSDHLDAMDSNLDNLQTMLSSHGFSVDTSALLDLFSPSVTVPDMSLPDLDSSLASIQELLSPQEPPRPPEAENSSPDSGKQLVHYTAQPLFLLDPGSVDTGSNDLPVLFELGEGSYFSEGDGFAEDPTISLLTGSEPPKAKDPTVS
Sequence of Bile acid receptor (Homo sapiens) (Q96RI1 whole entry, looked up): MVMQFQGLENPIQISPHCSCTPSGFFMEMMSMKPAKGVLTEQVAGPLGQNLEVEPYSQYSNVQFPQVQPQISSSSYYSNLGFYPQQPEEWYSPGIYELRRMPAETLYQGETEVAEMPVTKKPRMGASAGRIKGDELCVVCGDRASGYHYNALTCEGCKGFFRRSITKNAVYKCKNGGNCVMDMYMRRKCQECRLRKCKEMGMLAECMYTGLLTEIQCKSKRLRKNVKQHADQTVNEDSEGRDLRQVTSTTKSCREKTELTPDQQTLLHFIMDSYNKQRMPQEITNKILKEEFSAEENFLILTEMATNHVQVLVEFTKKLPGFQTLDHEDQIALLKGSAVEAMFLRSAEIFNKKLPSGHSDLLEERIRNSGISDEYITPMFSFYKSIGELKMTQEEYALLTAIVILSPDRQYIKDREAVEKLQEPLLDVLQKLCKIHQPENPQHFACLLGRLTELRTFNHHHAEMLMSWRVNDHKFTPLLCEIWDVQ
Sequence of Transcription factor Sp1 (Homo sapiens) (P08047 whole entry, looked up): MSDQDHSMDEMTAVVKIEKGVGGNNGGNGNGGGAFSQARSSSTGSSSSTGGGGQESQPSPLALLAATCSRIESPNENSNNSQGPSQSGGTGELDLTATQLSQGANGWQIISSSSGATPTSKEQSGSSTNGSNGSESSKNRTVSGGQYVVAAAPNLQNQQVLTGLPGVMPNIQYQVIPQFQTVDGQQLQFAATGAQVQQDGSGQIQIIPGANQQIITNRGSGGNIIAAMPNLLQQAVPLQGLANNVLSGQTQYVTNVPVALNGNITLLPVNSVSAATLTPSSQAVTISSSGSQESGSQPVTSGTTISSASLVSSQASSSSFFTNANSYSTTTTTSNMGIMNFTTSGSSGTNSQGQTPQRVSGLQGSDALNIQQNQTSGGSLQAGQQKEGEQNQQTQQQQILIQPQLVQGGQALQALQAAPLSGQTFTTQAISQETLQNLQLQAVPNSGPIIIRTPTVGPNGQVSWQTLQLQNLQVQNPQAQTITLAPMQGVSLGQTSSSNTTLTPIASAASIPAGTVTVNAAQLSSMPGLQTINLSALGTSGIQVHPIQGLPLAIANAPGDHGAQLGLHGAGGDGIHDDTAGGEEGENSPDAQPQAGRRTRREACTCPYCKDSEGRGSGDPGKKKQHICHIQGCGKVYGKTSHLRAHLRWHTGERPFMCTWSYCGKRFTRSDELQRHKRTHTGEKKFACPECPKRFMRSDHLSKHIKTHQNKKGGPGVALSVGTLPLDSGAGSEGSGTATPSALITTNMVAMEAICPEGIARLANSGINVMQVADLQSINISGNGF
Sequence of Hypoxia-inducible factor 1-alpha (Homo sapiens) (Q16665 whole entry, looked up): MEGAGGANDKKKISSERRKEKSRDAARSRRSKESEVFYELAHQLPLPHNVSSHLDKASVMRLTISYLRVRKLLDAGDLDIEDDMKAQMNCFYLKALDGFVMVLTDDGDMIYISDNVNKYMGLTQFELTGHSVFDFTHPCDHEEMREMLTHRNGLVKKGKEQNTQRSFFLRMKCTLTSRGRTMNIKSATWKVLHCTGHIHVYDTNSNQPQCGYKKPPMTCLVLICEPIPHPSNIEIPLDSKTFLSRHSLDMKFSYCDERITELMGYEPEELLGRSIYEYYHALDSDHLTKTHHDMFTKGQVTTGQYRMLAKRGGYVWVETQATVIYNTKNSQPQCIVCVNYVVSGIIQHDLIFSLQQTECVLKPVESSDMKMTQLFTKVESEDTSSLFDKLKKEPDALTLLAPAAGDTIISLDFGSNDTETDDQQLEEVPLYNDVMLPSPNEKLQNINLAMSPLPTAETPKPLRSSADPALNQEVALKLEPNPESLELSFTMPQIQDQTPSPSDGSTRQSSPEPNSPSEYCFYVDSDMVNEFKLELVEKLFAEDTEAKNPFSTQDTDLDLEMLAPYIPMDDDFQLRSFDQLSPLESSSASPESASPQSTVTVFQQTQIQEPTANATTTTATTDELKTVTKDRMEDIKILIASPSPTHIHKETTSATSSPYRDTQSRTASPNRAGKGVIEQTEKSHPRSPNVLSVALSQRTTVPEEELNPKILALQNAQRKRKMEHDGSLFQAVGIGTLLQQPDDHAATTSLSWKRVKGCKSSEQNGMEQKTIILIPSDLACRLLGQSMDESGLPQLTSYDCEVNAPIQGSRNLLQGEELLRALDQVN
Sequence of Paired box protein Pax-6 (Homo sapiens) (P26367 whole entry, looked up): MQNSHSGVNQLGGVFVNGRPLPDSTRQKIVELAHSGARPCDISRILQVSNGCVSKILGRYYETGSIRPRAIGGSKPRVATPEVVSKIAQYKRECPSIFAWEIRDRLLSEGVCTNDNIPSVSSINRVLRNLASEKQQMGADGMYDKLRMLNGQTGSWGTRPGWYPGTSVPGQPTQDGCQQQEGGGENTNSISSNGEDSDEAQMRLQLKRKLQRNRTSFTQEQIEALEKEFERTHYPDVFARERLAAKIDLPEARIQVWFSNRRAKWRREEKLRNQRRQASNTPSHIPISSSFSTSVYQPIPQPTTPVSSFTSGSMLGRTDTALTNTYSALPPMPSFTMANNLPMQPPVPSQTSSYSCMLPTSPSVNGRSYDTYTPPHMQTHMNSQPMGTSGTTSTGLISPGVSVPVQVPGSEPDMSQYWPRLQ

OCC(F)(F)C(F)(F)C(F)(F)C(F)F
not listed: [20]
inactive: all other assays above

O=C(O)C(F)(F)C(F)(F)C(F)(F)C(F)(F)C(F)(F)C(F)(F)C(F)(F)C(F)(F)Cl
inactive: [2] | [3] | [5] | [6] | [8] | [20] | [12] | [15] | [16] | [17] | [18]
active: [4] 32.1 µM and 50 µM | [7] 50 µM | [9] 75.8 µM and 82.1 µM | [10] 55.5 µM and 66.6 µM | [11] 59.1 µM and 50 µM | [12] 13.7 µM | [13] 39.2 µM and 35.4 µM | [14] 28.4 µM and 57.9 µM

FC(F)(Br)C(F)(F)C(F)(F)C(F)(F)C(F)(F)C(F)(F)Br
not listed: [20]
inactive: all other assays above

Cc1cccc(N(C)C)c1
not listed: [20]
inactive: all other assays above

O=C(O)C(F)(F)C(F)(F)C(F)F
inactive: all assays above

CCCCC(CC)COP(=O)(O)OCC(CC)CCCC (stereo not drawn)
active: [12] 9.1 µM | [13] 5.45 µM
not listed: [1] | [19]
inactive: all other assays above

O=C(O)C(F)(OC(F)(F)C(F)(OC(F)(F)C(F)(OC(F)(F)C(F)(F)C(F)(F)F)C(F)(F)F)C(F)(F)F)C(F)(F)F (stereo not drawn)
active: [12] 83.3 µM
inactive: [2] | [3] | [4] | [5] | [6] | [7] | [8] | [9] | [10] | [20] | [11] | [12] | [13] | [14] | [15] | [16] | [17] | [18]
